Drawing on PubChem BioAssay (NCATS), this text covers Potency and viability for nine compounds.

Molecules are shown by their SMILES. Results filed as inconclusive are left out. Unmarked numbers belong to inactive results. Activity calls are given as the source filed them. The call rests on the fitted dose curve; in most records, active means well fitted cell-killing curve with a large enough effect; inconclusive means small, poorly fitted or top-dose-only effect, or effect the other way; inactive means no such curve, though single readings can be large or run the other way.

As usually defined, the viability is a read-out of living cells in per cent, often relative to untreated cells.

The nature of assay [1]: Quantitative High-Throughput drug screen in 47 multiple myeloma cell lines against the NCATS MIPE library collection: KMS28PE_JCRB cell viability assay (AID 1918983). Further: nearly all actives have a fitted effect of over 35% in size. A digest of the protocol: (§1)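 Inhibition of viability over 48 h was scored by ATP content (CellTiter-Glo) in 500-cell wells. Zero and full viability were defined by media-only and DMSO-only wells.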
Assay [2] can be described thus: Quantitative High-Throughput drug screen in 47 multiple myeloma cell lines against the NCATS MIPE library collection: KMS34_JCRB cell viability assay (AID 1918985). Further: nearly all actives have a fitted effect of over 40% in size. Put shortly: as §1
Assay [3] in a line: Quantitative High-Throughput drug screen in 47 multiple myeloma cell lines against the NCATS MIPE library collection: SKMM1_PLB cell viability assay (AID 1919863). Further: nearly all actives have a fitted effect of over 35% in size. Particulars: SKMM1 myeloma viability, CellTiter-Glo ATP, 48 h; viability: active compounds read low. Put shortly:
as §1
For orientation: Cellular ATP, detected with luciferase, serves as a proxy for viable cell number.

Assay [4] can be described thus: Quantitative High-Throughput drug screen in 47 multiple myeloma cell lines against the NCATS MIPE library collection: U266_ATCC cell viability assay (AID 1919864). Further: nearly all actives have a fitted effect of over 35% in size.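 On viability (% of DMSO control): 0% = media-only wells without cells and 100% = DMSO-only wells.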 A digest of the protocol:
as §1

Assay [5] in a line: Quantitative High-Throughput drug screen in 47 multiple myeloma cell lines against the NCATS MIPE library collection: XG1_PLB cell viability assay (AID 1919866). Further: nearly all actives have a fitted effect of over 35% in size. Put shortly: as §1
Assay [6] is described as follows: Quantitative High-Throughput drug screen in 47 multiple myeloma cell lines against the NCATS MIPE library collection: PE2_PLB cell viability assay (AID 1919869). Further: nearly all actives have a fitted effect of over 35% in size. A digest of the protocol:
as §1

Assay [7] can be described thus: Quantitative High-Throughput drug screen in 47 multiple myeloma cell lines against the NCATS MIPE library collection: PCM6_Riken cell viability assay (AID 1919870). Further: nearly all actives have a fitted effect of over 30% in size. A digest of the protocol: as §1
A short description of assay [8]: Quantitative High-Throughput drug screen in 47 multiple myeloma cell lines against the NCATS MIPE library collection: OPM2_DSMZ cell viability assay (AID 1919872). Further: nearly all actives have a fitted effect of over 30% in size. Put shortly: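 Viability readout: CellTiter-Glo luminescence following 5 min room-temperature incubation with reagent. Prior exposure: 48 h, 37C, humidified 5% CO2, 500 cells per well.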
The nature of assay [9]: Quantitative High-Throughput drug screen in 47 multiple myeloma cell lines against the NCATS MIPE library collection: KMS11_JCRBsus cell viability assay (AID 1919873). Further: nearly all actives have a fitted effect of over 50% in size. Put shortly: as §1
Assay [10] is described as follows: Quantitative High-Throughput drug screen in 47 multiple myeloma cell lines against the NCATS MIPE library collection: OCIMY5_PLB cell viability assay (AID 1918988). Further: nearly all actives have a fitted effect of over 65% in size. A digest of the protocol: as §1
Assay [11] is described as follows: Quantitative High-Throughput drug screen in 47 multiple myeloma cell lines against the NCATS MIPE library collection: XG6_PLB cell viability assay (AID 1919865). Further: nearly all actives have a fitted effect of over 40% in size. A digest of the protocol:
as §1

Assay [12] in a line: Quantitative High-Throughput drug screen in 47 multiple myeloma cell lines against the NCATS MIPE library collection: RPMI8226_ATCC cell viability assay (AID 1919871). Further: nearly all actives have a fitted effect of over 30% in size. Put shortly: as §1
A short description of assay [13]: Quantitative High-Throughput drug screen in 47 multiple myeloma cell lines against the NCATS MIPE library collection: KMS28BM_JCRB cell viability assay (AID 1919874). Further: nearly all actives have a fitted effect of over 35% in size. A digest of the protocol: as §1
A short description of assay [14]: Quantitative High-Throughput drug screen in 47 multiple myeloma cell lines against the NCATS MIPE library collection: OCIMY7_PLB cell viability assay (AID 1918987). Further: nearly all actives have a fitted effect of over 65% in size. Particulars: OCI-MY7 myeloma viability, CellTiter-Glo ATP, 48 h; viability (% of DMSO): at 45.8 µM (top of the series). Put shortly:
as §1

A short description of assay [15]: Quantitative High-Throughput drug screen in 47 multiple myeloma cell lines against the NCATS MIPE library collection: OPM1_PLB cell viability assay (AID 1918989). Further: nearly all actives have a fitted effect of over 40% in size. Put shortly:
as §1

A short description of assay [16]: Quantitative High-Throughput drug screen in 47 multiple myeloma cell lines against the NCATS MIPE library collection: VP6_DJ cell viability assay (AID 1919867). Further: nearly all actives have a fitted effect of over 40% in size. Put shortly: as §1
Assay [17] can be described thus: Quantitative High-Throughput drug screen in 47 multiple myeloma cell lines against the NCATS MIPE library collection: UTMC2_PLB cell viability assay (AID 1919868). Further: nearly all actives have a fitted effect of over 55% in size. To be noted: CellTiter-Glo ATP luminescence, 48 h; viability (% of DMSO control): at 45.8 µM (top of the series). A digest of the protocol: as §1
Potency means the concentration at half of the fitted maximal effect.

Regarding `CC(=O)OCC(=O)[C@@]1(O)CC[C@H]2[C@@H]3CCC4=CC(=O)C=C[C@]4(C)[C@@H]3[C@@H](O)C[C@@]21C`, the Potency entry in assay [1], in assay [4], in assay [5], in [6], in assay [7] and in assay [8] was “inactive” throughout. Further, the Potency in assay [2] is 0.209 µM (active); in assay [3], 0.0074 µM (active); in assay [9] it was 0.235 µM (active).
Consider `CCC(=C(CC)c1ccc(O)cc1)c1ccc(O)cc1`, for which the Potency in [1] is 18.7 µM (active); in assay [2], 23.5 µM (active); in assay [10] it was 20.9 µM (active); in assay [3], 14.8 µM (active); in [11] it was 20.9 µM (active); in assay [5] it was 14.8 µM (active). Further, the Potency in assay [6] is 18.7 µM (active); in assay [7], 18.7 µM (active); in assay [12], 29.6 µM (active); in assay [8], 26.4 µM (active); in [9], 14.8 µM (active); in assay [13], 16.6 µM (active).
For the compound `COc1ccc(-c2cc3nccn3c(Nc3ncccc3C(N)=O)n2)cc1OC`, the Potency in [1] was 5.9 µM (active); in assay [14], 0.148 µM (active); in assay [10] it was 3.32 µM (active); in assay [15], 2.09 µM (active); in [4] it was 16.6 µM (active); in assay [11] it was 1.18 µM (active). The Potency in [16] was 0.935 µM (active); in [17], 1.18 µM (active); in assay [6], 0.59 µM (active); in assay [7], 0.264 µM (active); in assay [8] it was 8.33 µM (active); in assay [9] it was 4.69 µM (active). The viability in assay [3] was 103%. In [12], the Potency entry is “inactive”.
Regarding `Cc1ccc(C2=Nc3ccc(Cl)cc3OC2)cc1`, the Potency result in assay [1], in [5], in assay [6], in assay [8] and in assay [13] was “inactive” throughout. The Potency is 6.62 µM (active) in assay [2]; 1.32 µM (active) in assay [14]; 9.35 µM (active) in assay [4]; 7.43 µM (active) in [11]; 7.43 µM (active) in [7]; 1.87 µM (active) in [12].
On to `CNc1nc(Nc2ccc(C(=O)N3CCOCC3)cc2OC)ncc1Cl`, for which the Potency entry in assay [1], in assay [14], in [15], in assay [4], in assay [8] and in assay [9] was “inactive” each time. The Potency entry in [13] was “inactive”. In addition, the Potency in assay [10] is 14.8 µM (active); in assay [5], 16.6 µM (active); in assay [7], 16.6 µM (active). Besides, in [3], the viability is 112%.
As to `CCOC(=O)[C@@H](N)CCC(=O)N[C@@H](CSCc1ccccc1)C(=O)N[C@@H](C(=O)OCC)c1ccccc1`, the Potency result in assay [1], in assay [12], in assay [9] and in assay [13] was “inactive” each time. For the same compound, the Potency in assay [14] was 23.5 µM (active); in assay [11], 11.8 µM (active); in assay [5], 23.5 µM (active); in assay [17], 23.5 µM (active); in [6], 20.9 µM (active).
As for `COc1ccc(-c2ccc3ncc4c(c3c2)n(-c2ccc(N3CCNCC3)c(C(F)(F)F)c2)c(=O)n4C)cn1`, the Potency in assay [1] is 0.0066 µM (active); in assay [14], 0.0059 µM (active); in [10], 0.0469 µM (active); in assay [3], 0.526 µM (active); in [4] it was 0.118 µM (active); in [12] it was 0.332 µM (active).
As for `CN1N=C(N)c2cn([C@@H]3O[C@H](COP(=O)(O)O)[C@@H](O)[C@@H]3O)c3ncnc1c23`, the Potency in [1] was 0.833 µM (active); in assay [2], 0.833 µM (active); in assay [14] it was 2.09 µM (active); in assay [10] it was 0.296 µM (active); in [3], 1.32 µM (active); in [4], 5.26 µM (active). For the same compound, the Potency in [17] was 0.0235 µM (active); in assay [6], 0.059 µM (active); in assay [7], 1.05 µM (active); in [12] it was 0.105 µM (active); in [13], 23.5 µM (active).
Turning to `O=C(O)Cc1cccc(OCCCN(Cc2cccc(C(F)(F)F)c2Cl)CC(c2ccccc2)c2ccccc2)c1`, the Potency in [1] was 23.5 µM (active); in assay [14], 13.2 µM (active); in assay [3], 11.8 µM (active); in [5], 20.9 µM (active); in assay [6] it was 16.6 µM (active); in assay [7] it was 18.7 µM (active). Besides, the Potency result in assay [4] and in [8] was “inactive” each time.
